Test [1] is described as follows: qHTS Assay for Lipid Storage Modulators (AID 1519; calls by dose curve; on activity change, negative = inhibition: on the % scale 0 is the no-effect control and ±100 the full control effect). Particulars: Drosophila S3 cells, BODIPY lipid droplet/cell ratio, laser cytometry, cells loaded with oleic acid; for activity change, negative = inhibition: at 57.5 µM (top of the series). In short, it runs like this:
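Cells seeded at 5,000 per well were treated with compounds over a concentration series and loaded with oleic acid (400 uM, as added). Lipid droplet fluorescence (488 nm excitation, 500-530 nm channel) was read by laser-scanning cytometry and normalized to 20 uM Triacsin C.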
A general note: qHTS replaces the single test concentration by a dilution series.

Test [2] addresses Ubiquitin carboxyl-terminal hydrolase 1 (Homo sapiens) (UniProt O94782). The test can be described thus: Inhibitors of USP1/UAF1: Pilot qHTS (AID 504865).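 Further: rhodamine fluorescence freed from ubiquitin-rhodamine substrate followed over time; top concentration of the series differs between compounds; on the % scale 0 is the no-effect control and ±100 the full control effect; nearly all actives have a fitted effect of over 35% in size.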 Particulars: purified USP1/UAF1, Ub-rhodamine cleavage fluorescence; series mostly up to 114 µM. In a few lines: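 In 50mM HEPES pH 7.8 containing 0.5mM EDTA, 1mM TCEP, 0.1 mg/ml BSA and 0.01% Tween-20, 1nM USP1/UAF1 is exposed to compound for 15 min, then Ub-Rho (150nM final) is added and fluorescence is read over time.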

Test [3] has as its target ATP-dependent 6-phosphofructokinase (Trypanosoma brucei brucei) (UniProt O15648). Nature of the test: qHTS Assay to Find Inhibitors of T. brucei phosphofructokinase: hit validation (AID 492961).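 Further: luminescence reports ADP formed as PFK phosphorylates fructose-6-phosphate with ATP; on the % scale 0 is the no-effect control and ±100 the full control effect.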 To be noted: T. brucei PFK, ADP-Glo luminescence; series mostly up to 24.3 µM. In a few lines: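 In this biochemical qHTS validation, titrated compounds were tested against 1.25 nM PFK with 0.1 mM ATP and 0.5 mM F6P. Percent activity came from controls lacking or containing enzyme.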

The target of test [4] is Luciferin 4-monooxygenase (Photinus pyralis) (UniProt P08659). Nature of the test: Biochemical firefly luciferase enzyme assay for NPC (AID 624030).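 Further: purified P. pyralis luciferase at 10 nM with luciferin and ATP substrate; 0% = DMSO and -100% = full luciferase inhibition by PTC124 control; nearly all actives have a fitted effect of over 70% in size.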 To be noted: purified P. pyralis luciferase, luminescence, 5 min; series mostly up to 24.9 µM. In short, it runs like this: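 Direct inhibition of firefly luciferase enzyme (10 nM final, 50 mM Tris Acetate) assessed by luminescence within 5 minutes. Percent activity scaled between DMSO and PTC124 positive control, with concentration-effect curves classified by fit quality and response.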

Test [5] in a line: qHTS profiling for inhibitors of Plasmodium falciparum proliferation (AID 504749).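 Further: 0% = DMSO vehicle and full inhibition = artemisinin control; nearly all actives have a fitted effect of over 60% in size.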 To be noted: P. falciparum in erythrocytes, SYBR Green DNA, 72 h, at 28.7 µM (top of the series). In short, it runs like this:
(§1)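 In a 72 h erythrocytic culture (37 C, humidified, 5% CO2) at 2.5% hematocrit and 0.3% starting parasitemia, compounds were tested; SYBR Green I in detergent lysis buffer stained parasite DNA overnight.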

In a further test the test system is C2A. Described as above. To be noted: P. falciparum in erythrocytes, SYBR Green DNA, 72 h; series mostly up to 12.8 µM. In short, it runs like this: as §1
The subject of the next test is CP201. The test is described as above. To be noted: P. falciparum in erythrocytes, SYBR Green DNA, 72 h; series mostly up to 12.8 µM. In short, it runs like this: as §1
For a further test, the system named is CP252. Described as above. Particulars: P. falciparum in erythrocytes, SYBR Green DNA, 72 h; series mostly up to 12.8 µM. In a few lines: as §1
For a further test, the system named is CP262. Described as above. Particulars: P. falciparum in erythrocytes, SYBR Green DNA, 72 h; series mostly up to 12.8 µM. In short, it runs like this:
as §1

The next test relates to CP268. The description is as above. To be noted: P. falciparum in erythrocytes, SYBR Green DNA, 72 h; series mostly up to 12.8 µM. In a few lines:
as §1

Another test relates to CP305. The test is described as above. To be noted: P. falciparum in erythrocytes, SYBR Green DNA, 72 h; series mostly up to 12.8 µM. In a few lines:
as §1

In a further test the test system is CP315. The description is as above. Particulars: P. falciparum in erythrocytes, SYBR Green DNA, 72 h; series mostly up to 12.8 µM. In a few lines: as §1
The test system of another test is CP329. Described as above. Particulars: P. falciparum in erythrocytes, SYBR Green DNA, 72 h; series mostly up to 12.8 µM. In a few lines:
as §1

The test system of a further test is JCK. The description is as above. Particulars: P. falciparum in erythrocytes, SYBR Green DNA, 72 h; series mostly up to 12.8 µM. In a few lines: as §1
The test system of a further test is PC49. Described as above. To be noted: P. falciparum in erythrocytes, SYBR Green DNA, 72 h; series mostly up to 12.8 µM. In a few lines: as §1
Another test deals with 3D7. The test is described as above. To be noted: P. falciparum in erythrocytes, SYBR Green DNA, 72 h; series mostly up to 12.8 µM. In short, it runs like this: as §1
The next test concerns CP211. The description is as above. To be noted: P. falciparum in erythrocytes, SYBR Green DNA, 72 h; series mostly up to 12.8 µM. In short, it runs like this: as §1
The test system of a further test is CP237. The test is described as above. Particulars: P. falciparum in erythrocytes, SYBR Green DNA, 72 h; series mostly up to 12.8 µM. In short, it runs like this:
as §1

For a further test, the system named is HB3. Described as above. Particulars: P. falciparum in erythrocytes, SYBR Green DNA, 72 h; series mostly up to 12.8 µM. In a few lines:
as §1

The subject of the next test is PAD. The test is described as above. Particulars: P. falciparum in erythrocytes, SYBR Green DNA, 72 h; series mostly up to 12.8 µM. In short, it runs like this: as §1
Where [6] appears, read: measured here: cell count channel max response.
Where [7] appears, read: measured here: lipid channel max response.

Inconclusive results are not listed. Calls of active or inactive are those of the source. Unless noted, the call rests on the fitted dose curve; in most records, active means well fitted curve in the direction sought with a large enough effect; inconclusive means small, poorly fitted or top-dose-only effect, or another doubt; inactive means no such curve, though single readings can be large; an effect the other way counts as inactive or inconclusive.

Sequence of Luciferin 4-monooxygenase (Photinus pyralis) (P08659 whole entry, looked up): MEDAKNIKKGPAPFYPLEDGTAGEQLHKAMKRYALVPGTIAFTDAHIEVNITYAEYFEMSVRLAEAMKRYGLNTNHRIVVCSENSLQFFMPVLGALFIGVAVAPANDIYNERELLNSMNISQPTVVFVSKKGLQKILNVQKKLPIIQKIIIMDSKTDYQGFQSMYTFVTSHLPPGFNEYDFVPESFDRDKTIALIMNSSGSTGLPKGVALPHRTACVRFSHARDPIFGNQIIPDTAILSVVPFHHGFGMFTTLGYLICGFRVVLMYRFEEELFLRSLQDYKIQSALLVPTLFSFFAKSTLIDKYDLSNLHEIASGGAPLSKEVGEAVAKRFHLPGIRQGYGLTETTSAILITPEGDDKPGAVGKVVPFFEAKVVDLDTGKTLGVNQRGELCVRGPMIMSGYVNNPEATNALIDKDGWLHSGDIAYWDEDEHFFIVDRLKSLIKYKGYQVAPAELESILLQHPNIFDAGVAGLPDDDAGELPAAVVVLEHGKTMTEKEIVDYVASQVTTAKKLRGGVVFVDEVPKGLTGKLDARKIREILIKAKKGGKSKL
Sequence of ATP-dependent 6-phosphofructokinase (Trypanosoma brucei brucei) (O15648 whole entry, looked up): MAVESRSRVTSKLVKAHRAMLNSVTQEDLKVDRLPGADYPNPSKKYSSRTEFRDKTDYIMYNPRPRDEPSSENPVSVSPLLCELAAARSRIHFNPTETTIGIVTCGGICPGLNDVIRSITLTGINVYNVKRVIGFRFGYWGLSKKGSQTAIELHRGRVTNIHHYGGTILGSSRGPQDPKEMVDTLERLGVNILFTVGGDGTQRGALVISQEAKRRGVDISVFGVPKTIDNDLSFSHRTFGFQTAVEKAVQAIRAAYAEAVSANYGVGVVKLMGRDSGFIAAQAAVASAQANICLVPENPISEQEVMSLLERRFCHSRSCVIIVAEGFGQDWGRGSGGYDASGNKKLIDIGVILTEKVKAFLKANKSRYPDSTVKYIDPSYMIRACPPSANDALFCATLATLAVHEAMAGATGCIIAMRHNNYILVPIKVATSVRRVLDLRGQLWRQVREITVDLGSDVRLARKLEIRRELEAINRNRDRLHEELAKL
Sequence of Ubiquitin carboxyl-terminal hydrolase 1 (Homo sapiens) (O94782 whole entry, looked up): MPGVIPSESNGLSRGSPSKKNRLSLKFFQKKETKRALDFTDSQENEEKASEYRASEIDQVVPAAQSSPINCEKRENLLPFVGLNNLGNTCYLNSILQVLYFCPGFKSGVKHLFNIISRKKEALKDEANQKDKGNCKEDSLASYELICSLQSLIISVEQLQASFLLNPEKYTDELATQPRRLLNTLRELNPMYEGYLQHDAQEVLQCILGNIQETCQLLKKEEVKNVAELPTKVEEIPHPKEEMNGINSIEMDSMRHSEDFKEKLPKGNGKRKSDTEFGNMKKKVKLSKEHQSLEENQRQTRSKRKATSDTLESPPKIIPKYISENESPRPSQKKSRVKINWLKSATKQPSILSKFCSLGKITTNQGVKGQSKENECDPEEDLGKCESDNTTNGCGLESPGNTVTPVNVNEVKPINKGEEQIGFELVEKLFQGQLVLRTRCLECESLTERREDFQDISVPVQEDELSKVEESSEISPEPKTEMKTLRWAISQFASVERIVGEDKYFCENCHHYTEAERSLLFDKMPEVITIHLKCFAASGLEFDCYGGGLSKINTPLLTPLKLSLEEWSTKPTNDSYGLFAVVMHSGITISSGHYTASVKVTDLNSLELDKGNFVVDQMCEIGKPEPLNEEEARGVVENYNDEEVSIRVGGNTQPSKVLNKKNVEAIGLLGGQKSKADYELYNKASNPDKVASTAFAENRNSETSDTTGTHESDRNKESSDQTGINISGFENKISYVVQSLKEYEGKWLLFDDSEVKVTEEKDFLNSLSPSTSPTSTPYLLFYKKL

Consider `C[C@H](CCC(=O)O)[C@H]1CC[C@H]2[C@H]3C(C[C@H](O)[C@]12C)[C@@]1(C)CC[C@@H](O)C[C@H]1C[C@H]3O` (stereo not given in full), for which the activity change, negative = inhibition in [1] was 9.53% (inactive). Further, the max response is 17.9% in [1] (setting [6]) and 25.2% in [1] (setting [7]). The Potency entry in test [2] was “inactive”.

In the case of `CCCCCCCCCc1ccc(OCCOCCOCCOCCOCCOCCOCCOCCOCCO)cc1`, the activity change, negative = inhibition in [1] is -9.66% (inactive). Besides, the max response in test [1] (setting [6]) is 4.66%; in test [1] (setting [7]) it was -5.26%. The outcome in test [3] was inactive. The Potency result (in test [4]; with C2A; in the test on CP201; in the test with CP252; in the test with CP262; in the test with CP268) was “inactive” throughout. Besides, the Potency result in the test on CP305, in the test on CP315, with CP329, in the test with JCK and in the test on PC49 was “inactive” in each case. In test [5] (parasite line B), the activity, negative = inhibition was -22.2% (inactive).

`OCC1OC(n2cnc3c(=S)nc[nH]c32)C(O)C1O` (stereo not given): the activity change, negative = inhibition in [1] is 0.292% (inactive). The max response in test [1] (setting [6]) was -3.48%; in test [1] (setting [7]), -0.429%. Also, in test [3], the compound was called inactive. Further, the Potency result (in test [2]; in test [4]; in the test with 3D7; in the test on C2A; in the test with CP201; in the test with CP211) was “inactive” throughout. Also, the Potency result in the test on CP237, in the test on CP252, in the test with CP262, in the test with CP268, with CP305 and with CP315 was “inactive” each time. In addition, the Potency entry in the test on CP329, with HB3, in the test on JCK, in the test on PAD and with PC49 was “inactive” throughout. For the same compound, the activity, negative = inhibition in test [5] (parasite line A) is -27.9% (inactive).

For `CC1C2CCC3C4CC=C5CC(N(C)C)CC[C@@]5(C)C4CC[C@@]32CN1C` (stereo not given in full), in test [1], the activity change, negative = inhibition is 6.04% (inactive). The max response came to 14% in test [1] (setting [6]) and 22.7% in [1] (setting [7]). Moreover, the call in test [3] was inactive. Further, the Potency result (in [2]; in test [4]; in the test with 3D7; in the test with C2A; in the test on CP201; in the test with CP211) was “inactive” throughout. Besides, the Potency entry with CP237, in the test on CP252, in the test on CP262, in the test with CP268, in the test with CP305 and in the test with CP315 was “inactive” each time. The Potency entry in the test on CP329, in the test on HB3, in the test on JCK, in the test on PAD and with PC49 was “inactive” throughout. For the same compound, the activity, negative = inhibition in test [5] (parasite line A) was 2.63% (inactive); in test [5] (parasite line B) it was 0.451% (inactive).

(Values after PubChem BioAssay (NCATS).)
